Records with an inconclusive call do not appear. A call without a number means that no potency is given here. Active and inactive are the calls of the source. The call rests on the fitted dose curve; in most records, active means well fitted inhibition curve with a large enough effect; inconclusive means small, poorly fitted or top-dose-only effect, or effect the other way; inactive means flat fitted curve, though single readings scatter.
What follows are molecules tested against ATPase family AAA domain-containing protein 5 (Homo sapiens) (UniProt Q96QE3) (assay: Validation screen for small molecules that inhibit ELG1-dependent DNA repair in human embryonic kidney (HEK293T) cells expressing luciferase-tagged ELG1 (AID 493107; further: nearly all actives have a fitted effect of over 70% in size)). Details: HEK293T ELG1-luciferase level, luminescence, 5-fluorouridine co-treatment, 16 h; series mostly up to 46.1 µM.
Text: NIH Molecular Libraries Probe Production Network [MLPCN]
NIH Chemical Genomics Center [NCGC]
Assay Provider: Kyungjae Myung, NHGRI, NIH
Keywords: MLPCN, qHTS, NCGC, genotoxicity, cancer
Cancer cells divide rapidly compared to normal cells in the body. During cell division, cancer cells need to duplicate their genome by DNA replication. The failure of genome duplication leads to cancer cells' death. Therefore, inhibitors of DNA replication could specifically kill cancer cells. Based on this concept, many chemotherapeutic agents were developed and have been used to treat cancer patients. However, there are a limited number of agents available in the clinical setting, and some of those that do exist have low efficacy and severe side effects. Therefore, if we can find the compounds that effectively block DNA replication either by directly damaging DNA or by inhibiting other cellular mechanisms, the options for cancer treatment will be broadened. With this in mind, we developed a quantitative high-throughput ELG1-luciferase reporter gene assay. Small molecules that specifically block ELG1 function in response to DNA damage can be identified by monitoring the suppression of luciferase activity. Since ELG1 defines a pathway for repairing DNA damage, agents blocking ELG1 function can be used to sensitize cancer cells to chemotherapeutic agents whose mechanism of action involves the induction of DNA damage.
For genotoxicity screening, 2,000 cells in 4 uL/well were dispensed into white, solid-bottom 1536-well plates using a solenoid-based dispenser. Following transfer of 1 uL 5-Fluorouridine and 23 nL compound or DMSO vehicle by a pin tool, the plates were incubated 16 hr at 37 °C and 5% CO2. 5 ul ONE-Glo (Promega) was then added to each plate and following a 30 min incubation at room temperature, luciferase activity was quantified on a ViewLux CCD-based plate reader.
Potency means the concentration at half of the fitted maximal effect.

ATPase family AAA domain-containing protein 5 (Homo sapiens), sequence (Q96QE3 whole entry, looked up, the tested form may be a part): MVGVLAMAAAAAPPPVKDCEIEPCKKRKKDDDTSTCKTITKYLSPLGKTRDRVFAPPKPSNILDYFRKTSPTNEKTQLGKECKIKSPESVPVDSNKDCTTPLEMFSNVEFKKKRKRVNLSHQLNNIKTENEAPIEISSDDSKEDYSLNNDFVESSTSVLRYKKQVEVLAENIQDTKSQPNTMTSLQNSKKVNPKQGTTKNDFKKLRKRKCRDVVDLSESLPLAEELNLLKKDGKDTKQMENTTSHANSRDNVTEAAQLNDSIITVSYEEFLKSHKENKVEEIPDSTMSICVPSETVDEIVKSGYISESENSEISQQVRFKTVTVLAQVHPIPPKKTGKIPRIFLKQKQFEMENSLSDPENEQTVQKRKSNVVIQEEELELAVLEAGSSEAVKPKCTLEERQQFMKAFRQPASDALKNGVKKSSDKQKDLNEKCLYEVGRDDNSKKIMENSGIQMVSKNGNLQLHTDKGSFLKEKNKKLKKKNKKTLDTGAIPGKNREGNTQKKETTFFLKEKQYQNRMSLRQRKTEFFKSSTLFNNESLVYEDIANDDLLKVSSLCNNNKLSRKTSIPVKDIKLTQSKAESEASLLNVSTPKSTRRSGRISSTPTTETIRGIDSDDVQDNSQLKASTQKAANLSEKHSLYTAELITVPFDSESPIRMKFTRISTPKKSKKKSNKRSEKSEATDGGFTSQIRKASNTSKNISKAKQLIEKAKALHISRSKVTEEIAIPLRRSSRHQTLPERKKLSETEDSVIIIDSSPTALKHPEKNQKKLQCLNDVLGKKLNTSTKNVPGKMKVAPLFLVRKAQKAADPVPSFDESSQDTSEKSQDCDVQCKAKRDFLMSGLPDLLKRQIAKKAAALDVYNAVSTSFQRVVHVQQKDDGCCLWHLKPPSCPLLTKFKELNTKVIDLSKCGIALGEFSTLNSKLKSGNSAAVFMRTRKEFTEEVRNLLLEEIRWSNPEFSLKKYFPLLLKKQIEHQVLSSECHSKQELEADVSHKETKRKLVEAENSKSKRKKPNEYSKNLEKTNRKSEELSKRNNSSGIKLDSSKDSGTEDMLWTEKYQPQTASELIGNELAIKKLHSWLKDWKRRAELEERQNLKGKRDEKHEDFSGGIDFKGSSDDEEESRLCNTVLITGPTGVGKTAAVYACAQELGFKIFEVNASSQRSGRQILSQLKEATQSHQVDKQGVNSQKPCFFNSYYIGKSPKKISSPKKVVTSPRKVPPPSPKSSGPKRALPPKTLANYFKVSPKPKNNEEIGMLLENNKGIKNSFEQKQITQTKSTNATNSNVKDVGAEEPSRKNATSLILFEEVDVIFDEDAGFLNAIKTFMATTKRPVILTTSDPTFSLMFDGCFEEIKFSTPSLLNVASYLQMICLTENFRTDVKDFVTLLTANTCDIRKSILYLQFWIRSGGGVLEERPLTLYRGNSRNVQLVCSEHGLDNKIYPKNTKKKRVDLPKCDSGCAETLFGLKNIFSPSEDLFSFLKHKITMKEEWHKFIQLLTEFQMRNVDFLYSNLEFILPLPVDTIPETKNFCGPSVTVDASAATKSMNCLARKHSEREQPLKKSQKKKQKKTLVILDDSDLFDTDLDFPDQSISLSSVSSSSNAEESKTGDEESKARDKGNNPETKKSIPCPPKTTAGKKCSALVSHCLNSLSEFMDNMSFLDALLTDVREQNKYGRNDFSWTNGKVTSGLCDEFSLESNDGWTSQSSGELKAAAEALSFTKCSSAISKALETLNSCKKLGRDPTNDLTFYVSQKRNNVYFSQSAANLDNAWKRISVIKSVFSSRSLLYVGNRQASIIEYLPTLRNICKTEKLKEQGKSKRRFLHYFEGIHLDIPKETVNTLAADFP

Compound	Potency
Oc1ccc(C2CNCc3sccc32)cc1O (stereo not given)	inactive
N#C/C(=C\c1ccc(O)c(O)c1)C(=O)NCc1ccccc1	inactive
O=C(O)CC1CC(c2ccccc2)=NO1 (stereo not given)	inactive
NC(=O)C(=O)O	inactive
NC(CCCP(=O)(O)O)C(=O)O (stereo not given)	inactive
COc1cccc(OC)c1OCCNCC1COc2ccccc2O1 (stereo not given)	inactive
CN(C)CCC(c1ccc(Cl)cc1)c1ccccn1 (stereo not given)	inactive
CC(C)NC[C@H](O)COc1cccc2[nH]ccc12	inactive
O=C1NC(O)=NC1(c1ccccc1)c1ccccc1	inactive
C[N+](C)(CCCCCC[N+](C)(C)CCCN1C(=O)c2cccc3cccc(c23)C1=O)CCCN1C(=O)c2cccc3cccc(c23)C1=O	inactive
O=C1/C(=C/c2ccsc2)CC/C1=C\c1cccs1	inactive
CC(=O)N[C@H](C(=O)O)C(C)(C)SN=O	inactive
CNc1ncnc2c1ncn2[C@@H]1O[C@H](CO)[C@@H](O)[C@H]1O	inactive
C=C[C@@H]1CN2CC[C@@H]1C[C@H]2[C@H](O)c1ccnc2ccc(OC)cc12	inactive
CNCC[C@H](Oc1ccc(C(F)(F)F)cc1)c1ccccc1	inactive
C=C[C@H]1CN2CC[C@@H]1C[C@@H]2[C@@H](O)c1ccnc2ccc(OC)cc12	inactive
COc1cc(SC)ccc1C(=O)N1CCC(Cc2ccccc2)CC1	inactive
Cc1cc(NC2CCCCC2)nc(-n2nc(C)cc2C)n1	14.6 µM (active)
CN1CCc2cc(O)c(O)cc2C(c2ccccc2)C1 (stereo not given)	inactive
OC[C@H]1O[C@@H](n2cnc3c(NC4CCCC4)ncnc32)[C@H](O)[C@@H]1O	inactive

Compound	Potency
O=C(O)c1cc(=O)c2c(Cl)cc(Cl)cc2[nH]1	inactive
CCCCC#Cc1nc(NC)c2ncn([C@@H]3O[C@H](CO)[C@@H](O)[C@H]3O)c2n1	inactive
CCC1C(=O)OCC1Cc1cncn1C (stereo not given)	inactive
CC(C)NC[C@@H](O)c1ccc(O)c(O)c1	inactive
CCc1c(C(=O)NCCc2ccc(N3CCCCC3)cc2)[nH]c2ccc(Cl)cc12	inactive
CC(=O)SCC[N+](C)(C)C	inactive
CC(C)NCC(O)COc1cccc2ccccc12 (stereo not given)	inactive
NC(=S)c1ccc[n+]([C@@H]2O[C@@H](COP(=O)([O-])OP(=O)(O)OC[C@H]3O[C@@H](n4cnc5c(N)ncnc54)[C@H](OP(=O)(O)O)[C@@H]3O)C(O)C2O)c1 (stereo not given in full)	inactive
Nc1nc(Cl)nc2c1ncn2[C@@H]1O[C@H](COP(=O)(O)OP(=O)(O)OP(=O)(O)O)[C@@H](O)[C@H]1O	inactive
CC12C(=O)OC(=O)C1(C)C1CCC2O1 (stereo not given)	14.6 µM (active)
NCCSSCCN	inactive
O=c1[nH]c2cc([N+](=O)[O-])c([N+](=O)[O-])cc2[nH]c1=O	inactive
CCCCCCCCCCCCCCCC(=O)OC(CC(=O)O)C[N+](C)(C)C (stereo not given)	inactive
CCNC(=O)[C@H]1O[C@@H](n2cnc3c(N)nc(NCCc4ccc(CCC(=O)O)cc4)nc32)[C@H](O)[C@@H]1O	inactive
C=CC(=O)c1ccc(CCCCCC)cc1	inactive
O=c1[nH]c2cc(C(F)(F)F)ccc2n1-c1cc(C(F)(F)F)ccc1O	inactive
CC1OC1P(=O)(O)O (stereo not given)	inactive
CCCCC/C=C\CC(O)/C=C/c1cccc(CC(O)CCCCO)n1 (stereo not given)	inactive
CC(C)Cc1ccc([C@H](C)C(=O)O)cc1	inactive
C=CC(C)=C[C@@]1(C)SC(=O)C(C)=C1O	inactive
